Assay outcomes as filed in PubChem BioAssay.
SENP7 block – inhibitors of human SENP7 protease; Q9BQF6; recombinant SENP7, Z-RLRGG-aminoluciferin luminescence, 40 min; inhibition, % at 5 µM; hit rate 1.5% among 330,000;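 active means inhibition above about 50% at the single test dose, limit read from the data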
SENP6 inh – inhibitors of human SENP6 protease; Recombinant SENP6 catalytic domain, aminoluciferin luminescence; hit rate 1.8% among 330,000; Q9GZR1; inhibition, % at 10 µM;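 active means inhibition above about 50% at the single tested dose, limit read from the data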
Target sequence (Q9GZR1 628-1112 limits assumed): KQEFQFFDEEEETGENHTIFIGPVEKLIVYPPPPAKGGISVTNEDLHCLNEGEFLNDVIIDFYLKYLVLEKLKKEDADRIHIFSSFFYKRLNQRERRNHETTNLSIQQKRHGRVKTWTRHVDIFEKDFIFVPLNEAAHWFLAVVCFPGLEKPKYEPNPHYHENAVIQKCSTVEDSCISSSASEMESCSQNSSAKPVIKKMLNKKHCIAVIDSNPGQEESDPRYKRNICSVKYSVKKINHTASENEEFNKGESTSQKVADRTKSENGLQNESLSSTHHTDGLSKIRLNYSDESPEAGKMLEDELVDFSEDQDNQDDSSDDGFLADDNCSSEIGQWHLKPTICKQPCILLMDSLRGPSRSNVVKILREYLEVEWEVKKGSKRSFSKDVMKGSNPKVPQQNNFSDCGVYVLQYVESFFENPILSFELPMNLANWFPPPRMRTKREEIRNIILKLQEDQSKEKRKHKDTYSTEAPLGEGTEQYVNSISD
SENP8 block-1 – blocks human SENP8 cleavage of Nedd8 substrate | recombinant SENP8, Nedd8 substrate fluorescence | AID 602440 | Q96LD8 | hit rate 0.64% among 360,000 | inhibition, % at 20 µM; in the data active means inhibition mostly above about 40%, no sharp cut-off; inactive means mostly below about 27%
SENP8 block-2 – SENP8 protease inhibition; hit rate 1.2% among 330,000; inhibition, % at 10 µM; AID 2540; purified SENP8, Z-RLRGG-aminoluciferin cleavage, luminescence; Q96LD8; in the data active means inhibition above about 50%
LGR2 antag – blocks bursicon-induced cAMP signaling via Drosophila LGR2 | HEK293 LGR2, CRE-luciferase, bursicon-stimulated, 4 h | inhibition, % at 9.99 µM | hit rate 0.35% among 380,000 | AID 720647;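 active means drop in luminescence signal, shown as inhibition above about 50% in the replicate tests, limit read from the data, passing the limit was not always enough; inconclusive means probably only some replicates passing the limit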;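 further: agonist challenge used bursicon conditioned medium at about half maximal strength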
HSP90 refold inh – blocks HSP90-mediated luciferase refolding in reticulocyte lysate; hit rate 0.91% among 290,000; inhibition, % at 5.6 µM; Rabbit reticulocyte lysate, luciferase refolding luminescence, 3 h; AID 1789;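 active means inhibition above the screen-wide mean plus 3 SD, computed separately per campaign, cut at about 16% in these data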;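 further: inhibitors lower the luminescence because luciferase stays unfolded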
HSP90 inh confirm – HSP90 inhibition, confirmation assay; shares compounds with HSP90 refold inh; rabbit reticulocyte lysate, luciferase refolding luminescence, 3 h; inhibition, % at 5.9 µM; hit rate 64% among 2,300; in the data active means inhibition above about 18%
FLuc counter – counter-screen for HSP90 inhibitors: inhibitors of firefly luciferase; shares compounds with HSP90 refold inh; purified native firefly luciferase, luminescence; inhibition, % at 5.9 µM; hit rate 48% among 2,300; AID 1847;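 active means inhibition above the mean inhibition of all tested sample wells plus 3 SD, cut at about 10% in these data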
A number is an active result; - = inactive; ? = inconclusive; . = no result given. Hits are enriched below; roughly 2.3% of the tested compounds scored in any of these assays.

SMILES	SENP7 block	SENP6 inh	SENP8 block-1	SENP8 block-2	LGR2 antag	HSP90 refold inh	HSP90 inh confirm	FLuc counter
CCOC(=O)c1ccc2ncc(-c3ccccc3)nc2c1	.	.	-	.	-	-	.	.
Cc1oc(-c2ccc3c(c2)OCCO3)cc1C(=O)NC(CCC(=O)O)C(=O)O (stereo not drawn)	-	-	-	-	.	64	77	33
CC(=O)Nc1ccc(NC(=O)COc2ccc3c(c2)CCC3)cc1	-	-	-	-	-	-	.	.
CN(C)c1ccc(/C=C2\SC(=O)N(CCc3nnc(N)s3)C2=O)cc1	-	-	-	-	89	37	85	82
Cc1ccc(C#N)c(SCc2nnc(-c3ccc(Cl)cc3)o2)n1	-	-	-	-	66	24	75	75
Cc1ccccc1NC(=O)CN1CCN(Cc2ccccc2)CC1	-	-	-	-	-	-	.	.
O=C(O)CSc1nnc(Cn2nnc3ccccc32)n1CCc1ccccc1	-	-	-	-	.	25	-	-
COc1ccc(-c2[nH]nc3c2C(c2ccsc2)C(C#N)=C(N)O3)cc1 (stereo not drawn)	-	-	-	-	-	-	.	.
COC(=O)[C@]12CCCCC=C1N(CCc1ccc(OC)c(OC)c1)C(=O)[C@H](CC(=O)NCc1cccc3ccccc13)C2	.	.	-	.	-	.	.	.
Cc1c(N=Cc2ccc(Br)s2)cccc1[N+](=O)[O-]	-	-	-	-	.	-	.	.
COc1ccc(CCN=Cc2c(C)[nH]n(-c3ccc([N+](=O)[O-])cc3)c2=O)cc1OC	-	-	-	-	-	-	.	.
O=C(Nc1ccc(C(=O)NCCCN2CCN(c3ccc(F)cc3)CC2)cc1)C1=CSCCO1	-	-	-	-	-	30	-	-
CC1CCN(c2ccc(/C=N\Nc3nncn3N)cc2[N+](=O)[O-])CC1	.	.	-	.	-	60	-	-
Cc1nc(NC(=O)c2ccc(OCC(C)C)cc2)sc1Cc1ccc2c(c1)OCO2	-	-	-	-	-	32	-	-
Clc1ccc(OCCN2CCOCC2)cc1	-	-	-	-	-	18	-	-
Cc1cc(C(=O)COC(=O)c2ccccc2Br)c(C)n1CC1CCCO1 (stereo not drawn)	94	95	-	93	92	85	84	84
Cc1cccc(-c2noc(CSc3ccccc3)n2)c1	-	-	-	-	-	-	.	.
COc1cccc(-c2cc3nc4c(c(NCC(C)(C)CN(C)C)n3n2)CCCC4)c1	-	-	-	-	-	46	44	-
Cc1ccc(-c2noc(-c3cc4ccccc4oc3=O)n2)cc1	-	-	-	-	.	-	.	.
O=C(Nc1ccc(Br)cc1)c1ccc2ncsc2c1	-	-	-	-	-	43.2	44.6	28.4
Cc1ccc(CSCC(Nc2ccc(C(=O)O)cc2[N+](=O)[O-])C(=O)O)cc1 (stereo not drawn)	-	-	-	-	-	25	-	-
C/C(=N\NC(=O)c1cc2ccccc2cc1O)c1cc2ccccc2o1	-	-	-	-	-	-	.	.
Cc1cc(N2CCOCC2)n2ncc(-c3ccc(Cl)cc3)c2n1	-	-	-	-	.	35.2	48.3	55.4
CC(C)OP(=O)(c1ccc(N(C)C)cc1)C(O)c1ccc(N(C)C)cc1 (stereo not drawn)	-	-	-	-	-	30	-	-
Cc1cc(C2(c3ccc(O)c(C)c3)OC(=O)c3ccccc32)ccc1O	-	-	-	-	-	-	.	.
SMILES	SENP7 block	SENP6 inh	SENP8 block-1	SENP8 block-2	LGR2 antag	HSP90 refold inh	HSP90 inh confirm	FLuc counter
COc1ccc(NC(=O)Nc2ccc3c(c2)C(=O)N([C@H](C)CO)C[C@@H](C)[C@H](CN(C)S(=O)(=O)c2ccc(F)cc2)OCCCC[C@@H](C)O3)cc1	.	.	.	.	-	.	.	.
O=C(Nc1ccc2c(c1)[C@@H]1C[C@@H](CC(=O)N3CCc4ccccc4C3)O[C@@H](CO)[C@@H]1O2)c1ccc2c(c1)OCO2	.	.	.	.	-	.	.	.
COc1ccc(NC(=O)c2cccnc2)cc1	-	-	-	-	-	23	-	-
Nc1c(C(=O)N/N=C/c2ccc(Cl)cc2)cnn1-c1ccccc1	-	-	-	-	-	-	.	.
Cn1cnnc1SCC(=O)Nc1sc2c(c1C(N)=O)CCC2	-	-	-	-	.	22	-	-
CCCNC(=O)Nc1nc2ccccc2s1	-	-	-	-	-	21	-	-
CC(C)(C)n1ncc2c(=O)n(CC(=O)NCc3ccccc3)cnc21	-	-	-	-	.	21	37	34
C[C@H](CO)N1C[C@H](C)[C@@H](CN(C)C(=O)Nc2ccc(C(F)(F)F)cc2)Oc2ccc(NS(=O)(=O)c3ccc(F)cc3)cc2CC1=O	.	.	.	.	-	.	.	.
CO[C@@H]1CN(C)C(=O)c2cc(NS(C)(=O)=O)ccc2OC[C@@H](C)N(CC2CCOCC2)C[C@@H]1C	.	.	.	.	-	.	.	.
CCN(CC)c1ccc(C2C(C(=O)OC(C)C)C(=O)CC(C)(O)C2C(=O)OC(C)C)cc1 (stereo not drawn)	-	-	-	-	.	32	-	-
C[C@H](O)C#Cc1cnc2c(c1)C(=O)N([C@H](C)CO)C[C@H](C)[C@H](CN(C)C(=O)Nc1ccc(C(F)(F)F)cc1)O2	.	.	.	.	-	.	.	.
C/C=C/c1ccc2c(c1)[C@H]1[C@H](CCN1C(=O)c1ccc3c(c1)OCO3)[C@H](CO)N2	.	.	.	.	-	.	.	.
O=C(Nc1ccc(-c2noc(-c3ccccc3F)n2)cc1)c1cccs1	-	-	-	-	-	-	.	.
O=C(O)CSCC(=O)Nc1ccc(C2CCCCC2)cc1	-	-	-	-	-	52.1	56.9	-
COc1ccc(/C=C/C(=O)Nc2ccccc2C(=O)O)cc1OC	-	72	-	63	81	72	55	52
O=C(NCCCN1CCCC1=O)c1cc(-c2cccnc2)nc2ccc(Cl)cc12	-	-	-	-	-	28	-	-
CCN(CC)S(=O)(=O)c1ccc(N=NC2=C(O)CCCC2=O)cc1	-	-	-	-	-	-	.	.
O=C(N[C@@H]1C=C[C@@H](CC(=O)N2CCc3ccccc3C2)O[C@@H]1CO)C1CCOCC1	.	.	.	.	-	.	.	.
COC(=O)c1cn[nH]c1NC(=S)Nc1ccc(C)cc1Cl	-	-	-	-	.	36	41	41
COc1ccc(CN(C)C[C@H]2OCCCC[C@@H](C)Oc3ccc(NS(=O)(=O)c4ccccc4)cc3C(=O)N([C@@H](C)CO)C[C@H]2C)cc1	.	.	.	.	-	.	.	.
COc1ccc(C(=O)Nc2nc(-c3cccs3)cs2)cc1	-	-	-	-	.	-	.	.
C/C(=N\Nc1ccc(Cl)c(C(=O)O)c1)c1ccccn1	-	-	-	-	-	40	-	-
COc1cccc(C(=O)Nc2ccc3c(c2)C(=O)N(C)C[C@@H](OC)[C@H](C)CN(C)[C@@H](C)CO3)c1	.	.	.	.	-	.	.	.
